Test results published in the supplement of paper PMC8975748.
Where a name gives a salt, the structure may show the parent alone. ± gives the standard deviation of the averaged measurements.

What was measured:
[1] = tested on: Saccharomyces cerevisiae BY4741 SeMeCo community; assay: z-score of prototroph abundance vs DMSO median; higher = larger share of this subpopulation than in DMSO controls; settings: 10 µM; 24 h; SM minimal medium; subpopulation (auxotrophy): Prototroph
Outline: (§1)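 Automated confocal microscopy of paraformaldehyde-fixed cells was used to follow a Saccharomyces cerevisiae BY4741 community carrying four plasmids, each restoring one auxotrophy and encoding a distinct fluorescent protein. The community was pre-grown overnight to OD600 1.0, diluted to 0.3, and added at 70 µl to 384-well plates acoustically predosed with library drugs (10 µM final) for 24 h of growth in minimal SM medium. Single-auxotroph fluorescent strains set thresholds and autofluorescence correction, and each subpopulation's abundance was scored as a z-score against the vehicle-well median.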

[2] = tested on: Saccharomyces cerevisiae BY4741 SeMeCo community; assay: z-score of subpopulation abundance vs DMSO median, subpopulation auxotrophic for U; higher = larger share of this subpopulation than in DMSO controls; settings: 10 µM; 24 h; SM minimal medium; subpopulation (auxotrophy): U
Outline: as §1

[3] = tested on: Saccharomyces cerevisiae BY4741 SeMeCo community; assay: z-score of subpopulation abundance vs DMSO median, subpopulation auxotrophic for H; higher = larger share of this subpopulation than in DMSO controls; settings: 10 µM; 24 h; SM minimal medium; subpopulation (auxotrophy): H
Outline: as §1

[4] = tested on: Saccharomyces cerevisiae BY4741 SeMeCo community; assay: z-score of subpopulation abundance vs DMSO median, subpopulation auxotrophic for LU; higher = larger share of this subpopulation than in DMSO controls; settings: 10 µM; 24 h; SM minimal medium; subpopulation (auxotrophy): LU
Outline: as §1

[5] = tested on: Saccharomyces cerevisiae BY4741 SeMeCo community; assay: z-score of subpopulation abundance vs DMSO median, subpopulation auxotrophic for LM; higher = larger share of this subpopulation than in DMSO controls; settings: 10 µM; 24 h; SM minimal medium; subpopulation (auxotrophy): LM
Outline: as §1

[6] = tested on: Saccharomyces cerevisiae BY4741 SeMeCo community; assay: z-score of subpopulation abundance vs DMSO median, subpopulation auxotrophic for HM; higher = larger share of this subpopulation than in DMSO controls; settings: 10 µM; 24 h; SM minimal medium; subpopulation (auxotrophy): HM
Outline: as §1

[7] = tested on: Saccharomyces cerevisiae BY4741 SeMeCo community; assay: z-score of subpopulation abundance vs DMSO median, subpopulation auxotrophic for HU; higher = larger share of this subpopulation than in DMSO controls; settings: 10 µM; 24 h; SM minimal medium; subpopulation (auxotrophy): HU
Outline: as §1

[8] = tested on: Saccharomyces cerevisiae BY4741 SeMeCo community; assay: z-score of subpopulation abundance vs DMSO median, subpopulation auxotrophic for UM; higher = larger share of this subpopulation than in DMSO controls; settings: 10 µM; 24 h; SM minimal medium; subpopulation (auxotrophy): UM
Outline: as §1

[9] = tested on: Saccharomyces cerevisiae BY4741 SeMeCo community; assay: z-score of subpopulation abundance vs DMSO median, subpopulation auxotrophic for HL; higher = larger share of this subpopulation than in DMSO controls; settings: 10 µM; 24 h; SM minimal medium; subpopulation (auxotrophy): HL
Outline: as §1

[10] = tested on: Saccharomyces cerevisiae BY4741 SeMeCo community; assay: z-score of subpopulation abundance vs DMSO median, subpopulation auxotrophic for HLU; higher = larger share of this subpopulation than in DMSO controls; settings: 10 µM; 24 h; SM minimal medium; subpopulation (auxotrophy): HLU
Outline: as §1

[11] = tested on: Saccharomyces cerevisiae BY4741 SeMeCo community; assay: z-score of subpopulation abundance vs DMSO median, subpopulation auxotrophic for HLM; higher = larger share of this subpopulation than in DMSO controls; settings: 10 µM; 24 h; SM minimal medium; subpopulation (auxotrophy): HLM
Outline: as §1

[12] = tested on: Saccharomyces cerevisiae BY4741 SeMeCo community; assay: z-score of subpopulation abundance vs DMSO median, subpopulation auxotrophic for HUM; higher = larger share of this subpopulation than in DMSO controls; settings: 10 µM; 24 h; SM minimal medium; subpopulation (auxotrophy): HUM
Outline: as §1

[13] = tested on: Saccharomyces cerevisiae BY4741 SeMeCo community; assay: z-score of subpopulation abundance vs DMSO median, subpopulation auxotrophic for LUM; higher = larger share of this subpopulation than in DMSO controls; settings: 10 µM; 24 h; SM minimal medium; subpopulation (auxotrophy): LUM
Outline: as §1

[14] = tested on: Saccharomyces cerevisiae BY4741 SeMeCo community; assay: z-score of subpopulation abundance vs DMSO median, subpopulation auxotrophic for HLUM; higher = larger share of this subpopulation than in DMSO controls; settings: 10 µM; 24 h; SM minimal medium; subpopulation (auxotrophy): HLUM
Outline: as §1

[15] = tested on: Saccharomyces cerevisiae BY4741 SeMeCo community; assay: mean cell size (pixel area) (pixels); higher = larger cells; settings: 10 µM; 24 h; SM minimal medium
Outline: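 Plates of 384 wells were acoustically predosed with drug at a final 10 µM in SM medium, and 70 µl of a Saccharomyces cerevisiae BY4741 preculture diluted from OD600 = 1.0 to OD600 = 0.3 was added for 24 h. The yeast formed a four-plasmid fluorescent community in which each plasmid complements one auxotrophy and carries a fluorescent marker. Fixed cells were imaged by automated confocal microscopy and analysed in Harmony for mean cell pixel area per well. Values are means of 3 replicates. Same SeMeCo high-content imaging drug screen: Selleck FDA-approved drugs at 10 µM, 24 h in SM medium, 384-well plates, 3 replicates.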

[16] = tested on: Saccharomyces cerevisiae BY4741 SeMeCo community; assay: z-score of subpopulation abundance vs DMSO median, subpopulation auxotrophic for L; higher = larger share of this subpopulation than in DMSO controls; settings: 10 µM; 24 h; SM minimal medium; subpopulation (auxotrophy): L
Outline: as §1

| SMILES | z-score of prototroph abundance [1] | z-score of subpopulation abundance [2] | z-score of subpopulation abundance [3] | z-score of subpopulation abundance [4] | z-score of subpopulation abundance [5] | z-score of subpopulation abundance [6] | z-score of subpopulation abundance [7] | z-score of subpopulation abundance [8] | z-score of subpopulation abundance [9] | z-score of subpopulation abundance [10] | z-score of subpopulation abundance [11] | z-score of subpopulation abundance [12] | z-score of subpopulation abundance [13] | z-score of subpopulation abundance [14] | mean cell size [15] | z-score of subpopulation abundance [16] |
| --- | --- | --- | --- | --- | --- | --- | --- | --- | --- | --- | --- | --- | --- | --- | --- | --- |
| CC/C(=C(\c1ccccc1)c1ccc(OCCN(C)C)cc1)c1ccccc1 [Tamoxifen Citrate] | -0.56 | 0.72 | 1.16 | 0.35 | -0.23 | 0.16 | 0.74 | 1.43 | 0.64 | 0.36 | -0.48 | 1.07 | 0.58 | -0.65 |  |  |
| COc1cccc(-c2c(C)n(Cc3c(F)cccc3C(F)(F)F)c(=O)n(C[C@H](NCCCC(=O)O)c3ccccc3)c2=O)c1F [Elagolix Sodium] | 0.61 | 0.24 | 1.38 | -0.52 | -0.38 | -0.13 | 0.74 | -0.27 | 0.13 | -0.37 | -0.27 | 0.12 | -0.77 | -0.29 | 12.5 ± 0.27 |  |
| COc1cc(NS(=O)(=O)c2ccc(N)cc2)nc(OC)n1 [SulfadiMethoxine sodium] | 0.53 | -0.68 | -0.13 | -0.82 | -0.45 | 0.06 |  | -0.12 | -0.28 | -0.72 | 0 | -0.22 | -0.37 | -0.21 | 12.4 ± 0.15 |  |
| Cc1c(-c2ccccc2)oc2c(C(=O)OCCN3CCCCC3)cccc2c1=O [Flavoxate HCl] | -0.85 | 0.96 | -0.53 | 1.88 | 0.22 | 0.21 | 0.05 | 0.71 | -0.37 | 1.32 | 0.18 |  | 1.06 |  | 12 ± 0.18 | 0.83 |
| CN1CCC(=C2c3ccccc3CCc3sccc32)CC1 [Pizotifen Malate] | 0.02 | -0.76 | -0.02 | 0.03 | -0.03 |  | -0.33 | -0.43 | 0.05 | 0.5 | 0.21 | -0.14 | -0.55 | 0.16 |  | 0.36 |
| C[C@@H]1O[C@@H]1P(=O)(O)O [Fosfomycin Disodium] | 0.42 | -0.22 |  | 0.6 | -0.25 | -0.52 | 0.04 | -0.18 | 0.86 | 0.52 | -0.12 |  | 0.06 | -0.05 | 12 ± 0.14 | 0.72 |
| C[C@@H](O)[C@H]1C(=O)N2C(C(=O)[O-])=C(SC3Cn4cnc[n+]4C3)[C@H](C)[C@H]12 (stereo partly drawn) [Biapenem] | 0.75 |  |  | -1.32 | -0.22 | 0.51 | -0.36 | -0.17 | -0.48 | -1.25 | -0.52 |  | -0.49 |  | 12.11 ± 0.1 | -0.66 |
| O=C([O-])CC(O)(CC(=O)[O-])C(=O)[O-].O=C([O-])CC(O)(CC(=O)[O-])C(=O)[O-].[Bi+3].[K+].[K+].[K+].[K+].[K+] [Bismuth Subcitrate Potassium] |  |  | 3.24 | 1.34 | -1.07 | -1.66 | 2.94 | -2.69 | 4.34 | 3 |  | -1.79 | 0.14 | 0.65 |  |  |
